Values without a mark were called inactive. For some of these results: Potency and affinity values are given separately. The source made the active and inactive calls. Unless noted, no rule for the calls is given here.

Assay [1] in a line: antimalarial activity against Dd2 strain (AID 2302;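 active = growth inhibition above 50% at the single 2 µM test dose, taken to imply half-maximal potency below 2 µM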;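 also: 0% = DMSO untreated growth and 100% = chloroquine plus artemisinin killed control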). The note with it: P. falciparum Dd2 in RBCs, LDH growth readout, 72 h; at 2 µM; hits give high values.
A short description of assay [2]: human hepatoma cell viability loss – ATP luminescence, cytotoxicity control for P. falciparum antimalarial project, primary screen (AID 2303;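 active = inhibition above 50%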;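 also: 0% = DMSO wells and 100% = digitonin-killed cells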). To be noted: HepG2 viability, 24-48 h, at 10 µM, hits give high values.
Assay [3] has as its target L-lactate dehydrogenase (Plasmodium falciparum (isolate CDC / Honduras)) (UniProt Q27743). The assay can be described thus: PfLDH activity inhibition – cell lysate, 3D7 strain, counter-screen for P. falciparum growth inhibition project (AID 2304).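 Also: 0% = vehicle and 100% = reference inhibitor.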 To be noted: P. falciparum 3D7 crude extract, LDH APAD/NBT absorbance; at 2 µM; hits give high values.
The nature of assay [4]: inhibition of 3D7 malaria parasite growth – strain 3D7 (AID 2306).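 Also: 0% = DMSO wells and 100% = chloroquine plus artemisinin control wells.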 The note with it: P. falciparum 3D7 erythrocytic growth, LDH absorbance, 72 h; at 2 µM; hits give high values.
The target in assay [5] is Calcium-dependent protein kinase 1 (Plasmodium falciparum (isolate 3D7)) (UniProt P62344). In words: PfCDPK1 kinase inhibitors, biochemical, TCAMS library (AID 1159585; cut-off not given, nearly all actives have IC50 up to about 0.98 µM;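 also: inhibitors leave more ATP so luminescence rises with inhibition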). The note with it: recombinant PfCDPK1, Kinase-Glo ATP depletion luminescence.
Chain of Calcium-dependent protein kinase 1 (Plasmodium falciparum (isolate 3D7)) (P62344 whole entry, looked up): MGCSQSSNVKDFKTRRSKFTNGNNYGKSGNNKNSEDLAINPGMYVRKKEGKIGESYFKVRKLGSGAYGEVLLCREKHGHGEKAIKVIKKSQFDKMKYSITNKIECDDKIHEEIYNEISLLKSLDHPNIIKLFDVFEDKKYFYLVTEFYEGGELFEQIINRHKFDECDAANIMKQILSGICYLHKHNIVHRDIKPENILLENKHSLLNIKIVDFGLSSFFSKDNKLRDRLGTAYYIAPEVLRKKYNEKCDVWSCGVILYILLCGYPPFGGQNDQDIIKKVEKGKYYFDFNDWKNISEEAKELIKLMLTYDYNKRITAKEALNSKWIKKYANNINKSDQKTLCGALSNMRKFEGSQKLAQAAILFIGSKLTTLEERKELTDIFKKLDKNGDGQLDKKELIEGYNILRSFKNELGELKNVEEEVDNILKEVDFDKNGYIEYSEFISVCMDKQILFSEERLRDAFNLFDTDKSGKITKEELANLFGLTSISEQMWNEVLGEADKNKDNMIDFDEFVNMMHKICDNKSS
Assay [6] concerns the target Plasmodium falciparum protein kinase 6 (PK6, PF3D7_1337100) (UniProt Q8IDW1). The assay can be described thus: PfPK6 kinase inhibitors, biochemical, TCAMS library (AID 1159586). The note with it: recombinant PfPK6, Kinase-Glo ATP depletion luminescence.
Assay [7] concerns the target Protein kinase 7 (PK7), Plasmodium falciparum 3D7 (PF3D7_0213400) (UniProt Q7YTF7). The assay can be described thus: inhibition of Plasmodium PK7 catalytic activity – biochemical, TCAMS antimalarial set, Kinase-Glo luminescence (AID 1159587). To be noted: recombinant PfPK7, Kinase-Glo ATP depletion luminescence.
Assay [8] addresses Calcium-dependent protein kinase 4 (Plasmodium falciparum (isolate 3D7)) (UniProt Q8IBS5). In words: PfCDPK4 kinase inhibitors, biochemical, TCAMS library (AID 1159588; cut-off not given, nearly all actives have IC50 up to about 0.91 µM). The note with it: recombinant PfCDPK4, Kinase-Glo ATP depletion luminescence.

Chain of Protein kinase 7 (PK7), Plasmodium falciparum 3D7 (PF3D7_0213400) (Q7YTF7 1-343): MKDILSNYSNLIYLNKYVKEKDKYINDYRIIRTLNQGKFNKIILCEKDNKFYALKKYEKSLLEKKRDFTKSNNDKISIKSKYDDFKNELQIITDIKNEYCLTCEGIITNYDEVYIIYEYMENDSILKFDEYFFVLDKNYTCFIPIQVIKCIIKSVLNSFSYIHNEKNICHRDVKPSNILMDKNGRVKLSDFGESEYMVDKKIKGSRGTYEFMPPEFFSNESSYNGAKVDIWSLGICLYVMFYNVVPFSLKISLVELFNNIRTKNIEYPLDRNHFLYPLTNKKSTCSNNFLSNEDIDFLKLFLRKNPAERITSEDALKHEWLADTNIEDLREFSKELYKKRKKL
Chain of Plasmodium falciparum protein kinase 6 (PK6, PF3D7_1337100) (Q8IDW1 1-305): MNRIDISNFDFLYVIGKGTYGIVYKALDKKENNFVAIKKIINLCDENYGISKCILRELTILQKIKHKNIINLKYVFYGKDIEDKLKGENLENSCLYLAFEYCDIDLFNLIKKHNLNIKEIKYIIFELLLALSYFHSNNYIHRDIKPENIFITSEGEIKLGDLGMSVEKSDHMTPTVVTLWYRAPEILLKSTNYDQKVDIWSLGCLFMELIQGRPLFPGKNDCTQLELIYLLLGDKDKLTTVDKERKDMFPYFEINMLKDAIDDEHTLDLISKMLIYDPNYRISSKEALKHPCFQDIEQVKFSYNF
Chain of L-lactate dehydrogenase (Plasmodium falciparum (isolate CDC / Honduras)) (Q27743 whole entry, looked up): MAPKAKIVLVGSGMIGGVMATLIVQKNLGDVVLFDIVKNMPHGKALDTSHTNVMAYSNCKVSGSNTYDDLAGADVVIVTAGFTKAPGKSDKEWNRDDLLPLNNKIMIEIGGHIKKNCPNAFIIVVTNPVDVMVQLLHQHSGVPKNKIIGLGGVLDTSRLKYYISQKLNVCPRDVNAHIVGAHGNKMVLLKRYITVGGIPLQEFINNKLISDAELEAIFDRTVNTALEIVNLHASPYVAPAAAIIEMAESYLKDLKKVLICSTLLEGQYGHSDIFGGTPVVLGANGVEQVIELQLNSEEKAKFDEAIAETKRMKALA
Chain of Calcium-dependent protein kinase 4 (Plasmodium falciparum (isolate 3D7)) (Q8IBS5 whole entry, looked up): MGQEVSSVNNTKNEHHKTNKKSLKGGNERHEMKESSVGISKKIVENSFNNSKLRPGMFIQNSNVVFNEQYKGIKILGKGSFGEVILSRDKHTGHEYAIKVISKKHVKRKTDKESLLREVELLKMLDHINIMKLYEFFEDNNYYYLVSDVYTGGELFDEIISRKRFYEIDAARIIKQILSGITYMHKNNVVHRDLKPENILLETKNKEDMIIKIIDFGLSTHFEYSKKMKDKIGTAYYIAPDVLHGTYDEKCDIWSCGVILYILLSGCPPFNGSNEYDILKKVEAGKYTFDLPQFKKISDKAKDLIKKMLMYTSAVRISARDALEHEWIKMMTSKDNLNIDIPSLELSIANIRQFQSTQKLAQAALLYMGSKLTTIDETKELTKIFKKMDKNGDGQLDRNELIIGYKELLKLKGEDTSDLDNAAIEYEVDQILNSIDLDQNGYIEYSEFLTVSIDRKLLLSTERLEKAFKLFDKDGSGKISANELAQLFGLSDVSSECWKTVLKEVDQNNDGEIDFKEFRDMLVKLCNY

With `CCc1c(CCNCCCCCCNCCc2ccc(OC)cc2)ccc(OC)c1OC`, the growth inhibition is -1% in assay [1] and 98% (active) in assay [4]. The results for the inhibition in assay [2] and in assay [3] were 16% and 8%, respectively. Further, the outcome in assay [5], in assay [6], in assay [7] and in assay [8] was inactive.
Turning to `FC(F)(F)c1ccc2nc(-c3ccc(-c4cccc(CNCc5ccccc5)c4)s3)[nH]c2c1`, the values for the growth inhibition in assay [1] and in assay [4] were 83% (active) and 102% (active), respectively. The figures for the inhibition in assay [2] and in assay [3] were 15% and -5%, respectively. For the same compound, the result in assay [5], in assay [6], in assay [7] and in assay [8] was inactive.
As for `COC(=O)c1ccc(CC(C)NCC(O)c2ccc(C(O)CNC(C)Cc3ccc(C(=O)OC)cc3)cc2)cc1` (stereo not given), the results for the growth inhibition in assay [1] and in assay [4] were 13% and 88% (active), respectively. The inhibition in assay [2] was 24%; in assay [3] it was 1%. Moreover, the outcome in assay [5], in assay [6], in assay [7] and in assay [8] was inactive.
As for `Cc1ccc(O)c(-c2cc(C(=O)Nc3ccc(S(=O)(=O)N4CCCCC4)cc3)[nH]n2)c1`, the growth inhibition in assay [1] was 98% (active); in assay [4], 94% (active). Also, the results for the inhibition in assay [2] and in assay [3] were 31% and -4%, respectively. The result in assay [5], in assay [6], in assay [7] and in assay [8] was inactive.
Regarding `CCc1cc2c(Sc3nc4ccccc4[nH]3)ncnc2s1`, the growth inhibition was 98% (active) in assay [1] and 97% (active) in assay [4]. For the same compound, the inhibition in assay [2] was 6%; in assay [3] it was 2%. Further, the result in assay [5], in assay [6], in assay [7] and in assay [8] was inactive.
Turning to `O=C(Nc1ccc(Br)cc1)N1CCC(n2c(-c3ccccc3)nc3cccnc32)CC1`, the growth inhibition in assay [1] is 86% (active); in assay [4], 90% (active). The values for the inhibition in assay [2] and in assay [3] were 36% and 0%, respectively. In addition, the result in assay [5], in assay [6], in assay [7] and in assay [8] was inactive.
As to `Fc1ccc2nc(-c3ccc(-c4cccc(CN5CCC(CCN6CCCCC6)CC5)c4)cc3)[nH]c2c1`, the growth inhibition in assay [1] is 100% (active); in assay [4], 101% (active). Further, the inhibition is 96% (active) in assay [2] and 5% in assay [3]. Moreover, the outcome in assay [5], in assay [6], in assay [7] and in assay [8] was inactive.
Consider `Cc1ccc2[nH]c(-c3ccccc3N)cc2c1`, for which the growth inhibition in assay [1] was 8%; in assay [4] it was 97% (active). In addition, the inhibition in assay [2] is 11%; in assay [3], 8%. The outcome in assay [5], in assay [6], in assay [7] and in assay [8] was inactive.
In the case of `Clc1ccccc1C=NNc1ccnc2ccccc12`, the growth inhibition in assay [1] was 50% (active); in assay [4] it was 100% (active). In addition, the inhibition in assay [2] is 25%; in assay [3] it was -3%. The result in assay [5], in assay [6], in assay [7] and in assay [8] was inactive.
On to `CN(C)CCCn1cncc1-c1ccc2ncnc(Nc3ccc4c(cnn4Cc4ccccc4)c3)c2c1`, for which the growth inhibition in assay [1] was 77% (active); in assay [4], 101% (active). Besides, the inhibition in assay [2] is 17%; in assay [3] it was -2%. Also, the result in assay [5], in assay [6], in assay [7] and in assay [8] was inactive.
Regarding `NC1(C(=O)O)Cc2ccc(Cl)cc2C1` (stereo not given), the figures for the growth inhibition in assay [1] and in assay [4] were 1% and 93% (active), respectively. Besides, the inhibition in assay [2] is 0%; in assay [3] it was -3%. For the same compound, the outcome in assay [5], in assay [6], in assay [7] and in assay [8] was inactive.
With `O=C(Nc1ccc(N2CCC(Nc3ccccn3)CC2)cc1)c1cnc(Cl)c(Cl)c1`, the growth inhibition is 1% in assay [1] and 83% (active) in assay [4]. Further, the inhibition is 46% in assay [2] and 0% in assay [3]. The outcome in assay [5], in assay [6], in assay [7] and in assay [8] was inactive.
`Cc1ccccc1C1CCN(C2CCC(NC(=O)/C=C/c3ccc(Cl)cc3)CC2)CC1` (stereo not given): the growth inhibition in assay [1] was 25%; in assay [4], 99% (active). Also, the inhibition in assay [2] was 78% (active); in assay [3] it was 4%. For the same compound, the result in assay [5], in assay [6], in assay [7] and in assay [8] was inactive.
Take `Cc1cc(NN=Cc2cccc([N+](=O)[O-])c2)c2ccc(C(F)(F)F)cc2n1`: the values for the growth inhibition in assay [1] and in assay [4] were 51% (active) and 101% (active), respectively. Moreover, the figures for the inhibition in assay [2] and in assay [3] were 2% and 1%, respectively. The outcome in assay [5], in assay [6], in assay [7] and in assay [8] was inactive.
As to `CCN1CCN(c2cc(C)c3cc(NC(=O)c4cccc([N+](=O)[O-])c4)ccc3n2)CC1`, the growth inhibition was 73% (active) in assay [1] and 99% (active) in assay [4]. Moreover, the inhibition in assay [2] is 74% (active); in assay [3] it was -3%. Also, the result in assay [5], in assay [6], in assay [7] and in assay [8] was inactive.
As for `Cc1nn(C)cc1C(C)Nc1nncc(-c2ccc(C(F)(F)F)cc2)n1` (stereo not given), the growth inhibition was 99% (active) in assay [1] and 100% (active) in assay [4]. Moreover, the inhibition in assay [2] is -3%; in assay [3] it was -5%. For the same compound, the result in assay [5], in assay [6], in assay [7] and in assay [8] was inactive.
For the compound `CS(=O)(=O)Nc1ccc(-c2cnc3[nH]cc(-c4ccc(C(=O)O)cc4)c3c2)cc1`, the growth inhibition in assay [1] was 45%; in assay [4] it was 95% (active). Moreover, the inhibition was -15% in assay [2] and -1% in assay [3]. In addition, the result in assay [5], in assay [6], in assay [7] and in assay [8] was inactive.
Consider `CCCN1CCCN(Cc2cccc(NC(=O)c3ccc(-c4ccccc4)cc3)c2)CC1`, for which the growth inhibition in assay [1] is 15%; in assay [4], 92% (active). Moreover, the inhibition was 34% in assay [2] and 1% in assay [3]. In addition, the outcome in assay [5], in assay [6], in assay [7] and in assay [8] was inactive.
Regarding `O=C(/C=C/c1ccc(Cl)cc1)NCCCCCN1CCCN(C(=O)Nc2cccc(Cl)c2)CC1`, the results for the growth inhibition in assay [1] and in assay [4] were 10% and 85% (active), respectively. The inhibition in assay [2] is 19%; in assay [3] it was -3%. Moreover, the result in assay [5], in assay [6], in assay [7] and in assay [8] was inactive.
For `Cc1nc(C)c(CC(=O)Nc2ccc(-c3cccc(-c4nc5c(C)cccc5[nH]4)c3)cc2)s1`, the results for the growth inhibition in assay [1] and in assay [4] were 38% and 101% (active), respectively. Also, the inhibition is 41% in assay [2] and -1% in assay [3]. For the same compound, the outcome in assay [5], in assay [6], in assay [7] and in assay [8] was inactive.

Source of the values: PubChem BioAssay.
